Assay results as given in PubChem BioAssay (NCI).
Compounds without any hit were thinned out: in the full panel of roughly 79,000, 15% have a hit. Active and inactive are the calls of the source. Rule as the data show it: active = growth inhibition above about 70%; inactive = the rest.

Experiments:
[1] = NCI Yeast Anticancer Drug Screen. Data for the rad50 strain (AID 155);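 also: 0% = growth of vehicle-only cultures of the same strain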; conditions: S. cerevisiae rad50 strain growth inhibition, hits give high values
Method in brief: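 DNA repair mutant yeast, compound exposure, growth read-out; inhibition is taken relative to vehicle.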

[2] = NCI Yeast Anticancer Drug Screen. Data for the mec2-1 strain (AID 157); conditions: S. cerevisiae mec2-1 strain, hits give high values
Method in brief: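 Readout is yeast growth inhibition, normalised to vehicle-treated controls, in the mec2-1 strain exposed to compound.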

[3] = NCI Yeast Anticancer Drug Screen. Data for the sgs1 mgt1 strain (AID 161);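 also: 0% = growth of cultures given vehicle only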; conditions: S. cerevisiae sgs1 mgt1 strain, hits give high values
Method in brief: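 Yeast cells carrying a defined DNA-repair defect were exposed to test compounds. Growth inhibition was measured relative to vehicle-treated controls.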

[4] = NCI Yeast Anticancer Drug Screen. Data for the cln2 rad14 strain (AID 165);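 also: 0% = growth equal to vehicle treated cultures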; conditions: S. cerevisiae cln2 rad14 strain, hits give high values
Method in brief: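 Relative to vehicle controls, growth inhibition of compound-treated cln2 rad14 yeast was recorded.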

[5] = NCI Yeast Anticancer Drug Screen. Data for the bub3 strain (AID 167); conditions: S. cerevisiae bub3 mutant strain, hits give high values
Method in brief: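 In this screen, a yeast mutant lacking normal mitotic checkpoint function is challenged with compound. Relative growth versus vehicle gives the inhibition value.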

[6] = NCI Yeast Anticancer Drug Screen. Data for the mlh1 rad18 strain (AID 175); conditions: S. cerevisiae mlh1 rad18 strain growth inhibition, hits give high values
Method in brief: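 Test agents were incubated with a yeast strain of defined genotype (DNA damage repair defect). Inhibition of growth was derived by comparison with vehicle-exposed cultures.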

[7] = at 5.0 µM (retest, dose inferred, filed as 0.5)
[8] = at 50.0 µM (retest, dose inferred, filed as 5.0)

Measured: growth inhibition

S=c1nc(C(c2ccccc2)c2ccccc2)[nH][nH]1
inactive: [1]; [7] -2% | [1]; [8] 1% | [1]; at 50.0 µM 29.1% | [2]; [7] -1% | [2]; [8] 7% | [2]; at 50.0 µM 1.7% | [3]; [7] 10% | [3]; [8] 13% | [3]; at 50.0 µM 40.4% | [4]; [7] 0% | [4]; [8] -2% | [4]; at 50.0 µM 28.1% | [5]; [7] 1% | [5]; [8] 27% | [5]; at 50.0 µM 11.6% | [6]; [7] -3% | [6]; [8] 3% | [6]; at 50.0 µM 65.5%

CCCCCCCCCCCCS(=O)(=O)CC(Br)C(=O)c1ccco1 (stereo not given)
inactive: [1]; [7] 57% | [2]; [7] 42% | [3]; [7] 67% | [4]; [7] 12% | [5]; [7] 43% | [6]; [7] 68%
active: [1]; [8] 96% | [1]; at 50.0 µM 94.2% | [2]; [8] 97% | [2]; at 50.0 µM 96.9% | [3]; [8] 96% | [3]; at 50.0 µM 95.3% | [4]; [8] 90% | [4]; at 50.0 µM 93.7% | [5]; [8] 95% | [5]; at 50.0 µM 95.1% | [6]; [8] 93% | [6]; at 50.0 µM 95.3%

O=C(CC(=O)c1cc(Cl)ccc1O)c1cccnc1
inactive: [1]; [7] 2% | [1]; at 50.0 µM 68% | [2]; [7] 2% | [2]; [8] 49% | [2]; at 50.0 µM 17.9% | [3]; [7] 1% | [3]; at 50.0 µM 49.9% | [4]; [7] 7% | [4]; [8] 49% | [4]; at 50.0 µM -21.1% | [5]; [7] 4% | [5]; at 50.0 µM -16.1% | [6]; [7] 2% | [6]; at 50.0 µM 47%
active: [1]; [8] 95% | [3]; [8] 91% | [5]; [8] 94% | [6]; [8] 99%

CC(C)(C)C1=CC(N2CCCCC2)(C(C)(C)C)C=C(C(C)(C)C)C1=O
inactive: [1]; [7] 0% | [1]; [8] 55% | [2]; [7] -2% | [2]; [8] 64% | [3]; [7] 3% | [4]; [7] -3% | [4]; [8] 30% | [4]; at 50.0 µM 65.3% | [5]; [7] -6% | [5]; [8] 35% | [6]; [7] 0%
active: [1]; at 50.0 µM 93.8% | [2]; at 50.0 µM 91.8% | [3]; [8] 77% | [3]; at 50.0 µM 95.3% | [5]; at 50.0 µM 81.2% | [6]; [8] 73% | [6]; at 50.0 µM 94.8%

CC(C)=CCC/C(C)=C/CC/C(C)=C/CSc1ccccc1C(=O)O
inactive: [1]; [7] 22% | [1]; [8] 17% | [2]; [7] 10% | [2]; [8] 14% | [3]; [7] 14% | [3]; [8] 10% | [3]; at 50.0 µM 54.5% | [4]; [7] 8% | [4]; [8] 20% | [4]; at 50.0 µM 10.2% | [5]; [7] 18% | [5]; [8] 19% | [5]; at 50.0 µM 62.2% | [6]; [7] 22% | [6]; [8] 18% | [6]; at 50.0 µM 41.5%
active: [1]; at 50.0 µM 76.3% | [2]; at 50.0 µM 75.8%
